From PubChem BioAssay AID1568 (National Center for Advancing Translational Sciences (NCATS), 2009)
Inconclusive results are not listed. A call without a number means that no potency is given here. Active and inactive are the calls of the source. The call rests on the fitted dose curve; in most records, active means well fitted curve in the direction sought with a large enough effect; inconclusive means small, poorly fitted or top-dose-only effect, or effect the other way, or another doubt; inactive means no such curve, though single readings can be large or run the other way.

Experiment: Cell Viability Secondary Assay to Characterize qHTS Inhibitors of the Interaction of Thyroid Hormone Receptor and Steroid Receptor Coregulator 2
Conditions: cell viability counter-screen, qHTS titration; series mostly up to 29.9 µM
Text: NIH Molecular Libraries Probe Production Network [MLPCN]
NIH Chemical Genomics Center [NCGC]
Assay Provider: R. Kip Guy, St. Jude Children's Research Hospital
Thyroid receptor (TR) regulates many homeostatic processes including basal metabolism, cardiovascular function, body weight, and lipid trafficking. TR modulators are potential therapeutics for obesity and hyperlipidemias but current thyroid analogs have undesirable side effects, particularly cardiac stimulation. This secondary assay characterized selected actives identified in the qHTS for Inhibitors of the Interaction of Thyroid Hormone Receptor and Steroid Receptor Coregulator 2. The human follicular thyroid carcinoma cell line WRO (kindly provided by Dr. M. D. Ringel) stably expresses TRbeta and a luciferase reporter gene fused to TR response element. The effect of compounds on the viability of these cells was assessed by measuring ATP levels. Compounds that reduce cell viability are likely cytotoxic.
NCGC Assay Protocol Summary:
Cells were maintained in RPMI 1640 culture medium supplemented with 10% heat-inactivated FBS, 0.33 mg/ml hygromycin, 0.33 mg/ml geneticin, 50 units/ml penicillin, 50 ug/ml streptomycin. Cells were harvested and resuspended at 330,000 cells/ml in assay medium (50% DMEM 50% F-12 medium without Phenol-Red (Cellgro #16-405-CV), L-glutamine, 10% heat inactivated and charcoal treated FBS, 100 uM non-essential amino acid, 50 units/ml penicillin, 50 ug/ml streptomycin). Cells were dispensed at 10,000 cells/30 ul/well into 384 well plates (Corning 3917) and incubated 12 h at 37 C and 5% CO2. Compounds and T3 (100nM final concentration) were added using a pin tool and plates were incubated 16 h incubation at 37 C and 5% CO2. Following incubation, plates were equilibrated at ambient temperature for 30 min, 20 ul of CellTiter-Glo (Promega) was added and luminescence was detected by an EnVision (PerkinElmer).

Compound | Potency
CN1CC[C@@]2(C)c3cc(O)ccc3N(C)C2O1 (stereo not given in full) | 14.1 µM (active)
COP(=S)(OC)Oc1ccc([N+](=O)[O-])cc1 | 31.6 µM (active)
Cc1[nH]n(-c2ccccc2)c(=O)c1C(c1ccc([N+](=O)[O-])cc1)c1c(C)[nH]n(-c2ccccc2)c1=O | inactive
O=C(O)CC1OCC=C2CN3CCC45C6=CC(=O)C(=O)C([N+](=O)[O-])=C6NC4C1C2CC35 (stereo not given) | inactive
CCCCCn1c(N)c(C(=O)NCc2cccs2)c2nc3ccccc3nc21 | inactive
